Source: PubChem BioAssay (NCATS)
Inconclusive results are not listed. A number with no mark means an inactive call. Activity calls are given as the source filed them. Calls follow the shape of the dose curve; as a rule, active = well fitted cell-killing curve with a large enough effect; inconclusive = small, poorly fitted or top-dose-only effect, or effect the other way; inactive = no such curve, though single readings can be large or run the other way.

Experiment: Viability qHTS for spleen associated tyrosine kinase inhibitor (SYKi) naive MV4-11 cells (AID 1963823); also: nearly all actives have a fitted effect of over 40% in size
Details: MV4-11 AML viability, CellTiter-Glo luminescence, 72 h; series mostly up to 45 µM; viability (% of control): at the top concentration
How it was run: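 Seeding of 500 SYKi-naive MV4-11 cells per well onto pre-dispensed compounds preceded a 72 hr incubation at 37 C. Luminescent CellTiter-Glo signal, read after 10 min at room temperature, reflected viable cells.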
Potency is read from the fitted curve at half-maximal effect.

| SMILES | viability (% of control) | Potency |
| --- | --- | --- |
| OC[C@H]1O[C@@H](OCCc2ccc(O)cc2)[C@H](O[C@@H]2OC[C@](O)(CO)[C@H]2O)[C@@H](O)[C@@H]1O | 85% [at 17.3 µM] | – |
| C#CC(=O)N(c1ccc(OC)cc1OC)C(C(=O)NCC(=O)OCC)c1cccs1 (stereo not given) | – | 0.116 µM (active) |
| Cc1nc2ccccc2c(-c2ccc3c4c(ccnc24)CCO3)c1[C@H](OC(C)(C)C)C(=O)O | 60.9% | – |
| CN(C)CCNC(=O)c1cccn2c(=O)c3cc4ccccc4cc3nc12 | – | 0.299 µM (active) |
| COc1cc(/C=C/C(=O)OC[C@H]2O[C@@H](OC3OC=C(C(=O)O)C4C(O)CC(C)(O)C34)[C@H](O)[C@@H](O)[C@@H]2O)cc(OC)c1O (stereo not given in full) | 63.4% [at 17.3 µM] | – |
| Cc1ccnn1-c1ccc(C(=O)N2CCN(S(=O)(=O)c3ccc(Cl)c(C(F)(F)F)c3)CC2)cc1 | 73% | – |
| COC(=O)c1cc(OC)cc(OC)c1C(=O)c1c(OC)cc2c(c1O)C1CCCC(C)(O2)O1 (stereo not given) | 59.3% [at 17.3 µM] | – |
| COc1cc2nc(N3CCN(C(=O)COc4c(OC)cccc4C(C)C)CC3)nc(N)c2cc1OC | – | 20.6 µM (active) |
| Cn1ccc(NC(=O)c2cc(Oc3ccc(C(=O)N4CCC4)c(F)c3)c3c(c2)OC(C)(C)C3)n1 | 54% | – |
| CC1(C)CC[C@]2(C(=O)O)[C@H](O)C[C@]3(C)C(=CCC4[C@@]5(C)CC[C@H](O[C@@H]6O[C@H](CO[C@@H]7OC[C@H](O)[C@H](O)[C@H]7O[C@@H]7OC[C@H](O)[C@H](O)[C@H]7O)[C@@H](O)[C@H](O)[C@H]6O)C(C)(C)C5CC[C@]43C)[C@@H]2C1 (stereo not given in full) | 57.5% [at 9.25 µM] | – |
| CC1CCC2C(C)(C)C(O)C(O)CC2(C)C12Cc1c(O)cc(CO)c(C=O)c1O2 (stereo not given) | 5.88% [at 17.3 µM] | – |
| COC(=O)C1=C(C)NC(C)=C(C(=O)OCCN(C)Cc2ccccc2)C1c1cccc([N+](=O)[O-])c1 (stereo not given) | – | 11.9 µM (active) |
| COC(=O)[C@H](O)[C@H]1C(C)(C)[C@H](OC(C)=O)[C@@]2(O)C(=O)[C@]1(C)C1CC[C@]3(C)C(CC(=O)O[C@H]3c3ccoc3)[C@]13O[C@@H]32 (stereo not given in full) | 72.5% [at 17.3 µM] | – |
| C[C@H](NC(=O)CCc1nc2ccccc2c(=O)[nH]1)c1ccccc1 | 63.7% | – |
| Cc1c(C(=O)NCCCO)cnn1-c1nc(-c2cccc(C(F)(F)F)c2)cs1 | – | 14.6 µM (active) |
| C[C@@H]1CC[C@]2(C(=O)O)CC[C@]3(C)C(=CCC4[C@@]5(C)C[C@@H](O)[C@H](O)[C@@](C)(CO)C5CC[C@]43C)C2[C@]1(C)O (stereo not given in full) | 76.2% [at 17.3 µM] | – |
| COc1c(C(CC(C)C)OC(C)=O)ccc(Oc2c(O)cc(C)cc2/C=C/C(C)=O)c1C(=O)O (stereo not given) | 50.6% [at 17.3 µM] | – |
| CC12CCC3c4ccc(O)cc4CCC3C1CCC2OC1OC(C(=O)O)C(O)C(O)C1O (stereo not given) | 72.8% | – |
| CN(C)C(=O)COC(=O)c1cc(-c2ccc(C3CCNCC3)cc2)c2ccc(-c3ccc(C(F)(F)F)cc3)cc2c1 | – | 4.61 µM (active) |
| C[C@@H]1CC[C@@]23CC[C@]4(C)[C@@](C=CC5[C@@]6(C)CC[C@H](O)C(C)(C)C6CC[C@]54C)(OC2=O)C3[C@H]1C (stereo not given in full) | 47.6% [at 17.3 µM] | – |

| SMILES | viability (% of control) | Potency |
| --- | --- | --- |
| CC1=CC(=O)CC(C)(C)[C@@]1(O)/C=C/C(C)O[C@@H]1O[C@H](CO)[C@@H](O)[C@H](O)[C@H]1O (stereo not given in full) | 102% [at 17.3 µM] | – |
| CC(C)[C@@H]1C(=O)N(S(C)(=O)=O)[C@@H]2CCN(C(=O)/C=C/CN3CCCCC3)[C@H]21 | 45.1% | – |
| CC(=O)[C@H]1CC[C@H]2[C@@H]3CC=C4C[C@@H](OS(=O)(=O)O)CC[C@]4(C)[C@H]3CC[C@]12C | 75.2% | – |
| C=C1/C(=C/C=C2\CCC[C@@]3(C)C2CCC3[C@H](C)/C=C/[C@@H](O)C2CC2)C[C@@H](O)C[C@@H]1O (stereo not given in full) | 4.37% | – |
| CC1=C2C3OC(=O)C(C)C3(O)CCC2(C)CCC1 (stereo not given) | 81.7% | – |
| O=C(/C=C/c1ccc(O)cc1)c1ccc(O)cc1O | – | 18.6 µM (active) |
| O=S(=O)(c1ccccc1)c1cnc2c(N3CCNCC3)cccc2c1 | 51.8% | – |
| C=C1C(=O)OC2CC(C)=C(C(C)CCCO)C(O)C12 (stereo not given) | 61.1% | – |
| Cc1occc1C(=O)n1ccnc1 | 65% | – |
| C[C@@H]1O[C@@H](O[C@H]2[C@H](O[C@H]3[C@H](O[C@H]4CC[C@@]5(C)C(CC[C@]6(C)C5CC=C5[C@@H]7CC(C)(C)C[C@@H](O)[C@]7(C)CC[C@]56C)C4(C)C)O[C@H](C(=O)O)[C@@H](O)[C@@H]3O)O[C@H](C(=O)O)[C@H](O)[C@@H]2O)[C@H](O)[C@H](O)[C@H]1O (stereo not given in full) | 101% [at 9.25 µM] | – |
| Cc1ccccc1N1CCN(S(=O)(=O)C[C@]23CC[C@H](C[C@@H]2NC(=O)[C@@H](N)CCS(C)(=O)=O)C3(C)C)CC1 | 70.8% | – |
| CC[N+]1(C/C2=C/CCCCCC2)CCC(NC(=O)C2c3cc(Cl)ccc3Oc3ccc(Cl)cc32)CC1 (stereo not given) | – | 6.51 µM (active) |
| C=C1CCC2C(C)(C(=O)O)CCCC2(C)C1CC/C(=C\CO)CO (stereo not given) | 68% | – |
| CCCc1cc(C)n(C)c(=O)c1CN(C)C(=O)c1cc(-c2ccc(N3CCN(C(C)C)CC3)nc2)cc2c1cnn2C(C)C | 65.8% | – |
| C[C@H]1[C@H](C)CC[C@]2(C(=O)O)CC[C@]3(C(=O)O)C(=CCC4[C@@]5(C)CC[C@H](O[C@@H]6O[C@@H](C)[C@H](O)[C@@H](O)[C@H]6O)C(C)(C)C5CC[C@]43C)[C@H]12 (stereo not given in full) | 70.7% [at 17.3 µM] | – |
| C=CC1C(OC2OC(CO)C(O)C(O)C2O)OC=C2C(=O)N3C(C(=O)O)Cc4c([nH]c5ccccc45)C3CC21 (stereo not given) | 71.7% [at 17.3 µM] | – |
| CC1(C)CCC(C)(C)c2cc3c(cc21)Sc1ccccc1N=C3c1ccc(C(=O)O)cc1 | 63.5% | – |
| CCOc1nc(NC(=O)Cc2cc(OC)ccc2OC)cc(N)c1C#N | 93.1% | – |
| C/C=C(/C)C(=O)OC1C2OC2C2(CO2)C2C3OC(=O)C(C)C3CCC12C (stereo not given) | 55.9% | – |
| COc1cc(Nc2ccc([N+](=O)[O-])cc2C(=O)O)cc2ccccc12 | 78.6% | – |
